Screening data (PubChem BioAssay)
The list is not random: actives were taken first. Their share in the collection is about 8%.
PostGolgi yeast: growth inhibition of a yeast mutant, post-Golgi transport screen; hit rate 0.9% among 98,000; inhibition, % at 10 µM; post-Golgi transport phenotypic cell assay;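 further: yeast cells grown in 1536-well plates; yeast grown about 18 h at 30C before absorbance read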
Pyk2 oligo antag: Pyk2 (human) oligomerization antagonism | AID 1347419 | z-score (the deposit names both 25 µM and 10 µM) | hit rate 0.83% among 99,000 | Q293 cells, Pyk2 FERM NanoBiT luminescence; hits give low values;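 active means Z-score of -3 or lower, scaled per plate to the spread of control and sample wells; inactive means z-score above -3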;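 further: negative z-score means lost luminescence so less FERM oligomerization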
Cav32 inh: inhibitors of human Cav3.2 T-type calcium channel; Cav3.2-expressing cells, Fluo-4 calcium fluorescence FDSS; hits give low values; hit rate 4% among 100,000; B-score at 10 µM; O95180; AID 449739;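 active means single-dose well whose peak fluorescence ratio is a statistical outlier from its plate by either plate-standardised score or position-corrected B-score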
Target sequence (O95180 whole entry, looked up): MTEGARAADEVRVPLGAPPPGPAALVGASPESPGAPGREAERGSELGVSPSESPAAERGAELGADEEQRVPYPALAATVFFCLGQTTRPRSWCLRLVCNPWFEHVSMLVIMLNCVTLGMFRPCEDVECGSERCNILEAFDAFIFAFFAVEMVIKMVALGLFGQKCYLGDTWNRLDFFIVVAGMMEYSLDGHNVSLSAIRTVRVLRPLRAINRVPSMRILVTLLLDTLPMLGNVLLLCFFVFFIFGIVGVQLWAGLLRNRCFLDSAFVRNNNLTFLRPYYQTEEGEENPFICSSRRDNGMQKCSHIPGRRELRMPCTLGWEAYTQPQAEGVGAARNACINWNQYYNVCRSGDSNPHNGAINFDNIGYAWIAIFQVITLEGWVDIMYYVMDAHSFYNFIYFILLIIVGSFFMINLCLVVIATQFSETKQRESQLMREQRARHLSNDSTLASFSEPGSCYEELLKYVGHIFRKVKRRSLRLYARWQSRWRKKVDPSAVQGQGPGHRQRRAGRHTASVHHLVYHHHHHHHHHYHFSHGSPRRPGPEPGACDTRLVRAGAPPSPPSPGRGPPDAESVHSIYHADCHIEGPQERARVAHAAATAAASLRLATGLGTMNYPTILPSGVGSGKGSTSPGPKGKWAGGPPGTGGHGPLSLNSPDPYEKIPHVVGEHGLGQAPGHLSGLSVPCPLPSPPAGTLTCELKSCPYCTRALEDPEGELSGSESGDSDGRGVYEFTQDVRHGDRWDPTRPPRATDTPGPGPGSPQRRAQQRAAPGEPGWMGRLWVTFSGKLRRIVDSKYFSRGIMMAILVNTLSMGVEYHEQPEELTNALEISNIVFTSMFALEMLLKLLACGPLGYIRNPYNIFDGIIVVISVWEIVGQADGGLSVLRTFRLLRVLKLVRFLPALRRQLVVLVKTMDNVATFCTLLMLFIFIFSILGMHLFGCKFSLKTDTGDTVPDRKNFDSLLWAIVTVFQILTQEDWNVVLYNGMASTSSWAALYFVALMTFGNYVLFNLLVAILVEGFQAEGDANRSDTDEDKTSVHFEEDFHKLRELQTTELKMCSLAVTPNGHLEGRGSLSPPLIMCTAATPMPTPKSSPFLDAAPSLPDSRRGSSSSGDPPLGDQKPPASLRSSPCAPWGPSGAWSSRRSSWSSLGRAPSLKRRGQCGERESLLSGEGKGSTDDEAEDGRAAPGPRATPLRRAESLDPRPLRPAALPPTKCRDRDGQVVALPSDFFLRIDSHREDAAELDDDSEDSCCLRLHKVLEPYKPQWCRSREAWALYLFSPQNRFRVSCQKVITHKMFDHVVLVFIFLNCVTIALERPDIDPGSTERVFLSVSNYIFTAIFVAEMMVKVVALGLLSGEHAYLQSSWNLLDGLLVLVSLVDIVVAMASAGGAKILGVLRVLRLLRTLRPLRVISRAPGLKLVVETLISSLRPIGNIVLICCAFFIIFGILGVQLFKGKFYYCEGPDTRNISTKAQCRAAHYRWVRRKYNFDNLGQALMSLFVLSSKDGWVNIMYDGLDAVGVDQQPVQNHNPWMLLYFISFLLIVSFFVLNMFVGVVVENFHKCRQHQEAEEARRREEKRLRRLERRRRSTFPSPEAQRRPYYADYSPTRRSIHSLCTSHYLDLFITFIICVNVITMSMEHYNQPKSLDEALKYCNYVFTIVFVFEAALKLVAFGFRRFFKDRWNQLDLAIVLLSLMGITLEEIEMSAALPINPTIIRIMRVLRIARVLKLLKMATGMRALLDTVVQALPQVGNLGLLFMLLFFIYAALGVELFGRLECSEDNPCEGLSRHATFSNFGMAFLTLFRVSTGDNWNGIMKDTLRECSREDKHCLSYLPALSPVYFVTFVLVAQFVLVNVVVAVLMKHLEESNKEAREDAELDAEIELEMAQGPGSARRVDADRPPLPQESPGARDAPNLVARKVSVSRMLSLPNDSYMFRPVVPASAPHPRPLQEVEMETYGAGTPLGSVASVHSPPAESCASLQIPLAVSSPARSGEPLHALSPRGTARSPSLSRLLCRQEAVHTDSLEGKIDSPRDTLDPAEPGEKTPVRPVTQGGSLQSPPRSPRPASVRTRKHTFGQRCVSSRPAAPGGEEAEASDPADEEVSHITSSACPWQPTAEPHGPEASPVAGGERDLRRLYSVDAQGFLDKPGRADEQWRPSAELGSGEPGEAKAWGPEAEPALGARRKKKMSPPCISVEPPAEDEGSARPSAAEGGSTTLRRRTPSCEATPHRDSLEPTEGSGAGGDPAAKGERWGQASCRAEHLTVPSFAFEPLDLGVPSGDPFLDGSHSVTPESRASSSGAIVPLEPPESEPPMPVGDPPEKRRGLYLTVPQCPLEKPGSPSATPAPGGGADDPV
PostGolgi ctrl: growth of the yeast control strain, post-Golgi counter-screen. efflux-deficient yeast background strain, growth absorbance A615, 16 h. inhibition, % at 10 µM. hit rate 5% among 98,000. AID 738
Numbers stand for hits. Unless noted, no stated cut-off is given here; in the data, active means inhibition above about 30%; inactive means the rest.

What do the screens show for `COc1ccc(CCNc2oc(COc3ccccc3Cl)nc2C#N)cc1OC`?
PostGolgi yeast: inactive; Cav32 inh: -5.8; PostGolgi ctrl: inactive

How did Cc1cc(NC(=O)CSc2n[nH]c(CC(C)C)n2)no1 do in these assays?
PostGolgi yeast: inactive; Pyk2 oligo antag: inactive; Cav32 inh: inactive; PostGolgi ctrl: inactive

How did O=C(NCc1nc2ccccc2[nH]1)C1=C[C@@H](c2ccc(C(F)(F)F)cc2)C[C@@H](OCc2ccc(CO)cc2)O1 do in these assays?
Cav32 inh: inactive

Results for Cc1nonc1NC(=O)OC1CCCCC1 ?
PostGolgi yeast: inactive; Pyk2 oligo antag: inactive; Cav32 inh: inactive; PostGolgi ctrl: inactive

How did CC1CCN(C(=O)CSc2nnc(-c3cc4ccccc4cc3O)n2Cc2ccco2)CC1 do in these assays?
PostGolgi yeast: inactive; Pyk2 oligo antag: inactive; Cav32 inh: inactive; PostGolgi ctrl: 39

How did CCOc1ccccc1N1CCN(CC(O)COc2ccc3c(C)cc(=O)oc3c2)CC1 (stereo not given) do in these assays?
PostGolgi yeast: inactive; Pyk2 oligo antag: inactive; Cav32 inh: inactive; PostGolgi ctrl: inactive

Results for O=C1OC(C(=O)Nc2nccs2)Cc2ccccc21 (stereo not given) ?
PostGolgi yeast: inactive; Pyk2 oligo antag: inactive; Cav32 inh: inactive; PostGolgi ctrl: inactive

What do the screens show for `Cc1cc(C)c(O)c(-c2cc(C(=O)Nc3ccc(S(=O)(=O)N4CCOCC4)cc3)[nH]n2)c1`?
PostGolgi yeast: inactive; Pyk2 oligo antag: -3.2; Cav32 inh: inactive; PostGolgi ctrl: inactive

How did COC(=O)Cn1c(=NC(=O)CSCC(=O)NC2CCCCC2)sc2cc(OC)ccc21 do in these assays?
PostGolgi yeast: inactive; Pyk2 oligo antag: inactive; Cav32 inh: inactive; PostGolgi ctrl: inactive

How did CCCNC(=O)NC(=O)COC(=O)c1ccc(OC)c(S(=O)(=O)N2CCCc3ccccc32)c1 do in these assays?
PostGolgi yeast: inactive; Pyk2 oligo antag: inactive; Cav32 inh: -7.5; PostGolgi ctrl: inactive

How did CC(=O)SCC(=O)N=c1sc2cc(F)ccc2n1C do in these assays?
PostGolgi yeast: inactive; Pyk2 oligo antag: inactive; Cav32 inh: -6.2; PostGolgi ctrl: inactive

How did Cc1nnc(NC(=O)CSc2cn(Cc3ccccc3)c3ccccc23)s1 do in these assays?
PostGolgi yeast: inactive; Cav32 inh: inactive; PostGolgi ctrl: inactive

Results for N#Cc1ccc(Cl)cc1NC(=O)COC(=O)c1ccc(S(=O)(=O)N2CCCC2)cc1 ?
PostGolgi yeast: inactive; Pyk2 oligo antag: inactive; Cav32 inh: inactive; PostGolgi ctrl: inactive

What do the screens show for `CC(C)(C)NC(=O)C(c1ccco1)N(C(=O)Cn1nnc(-c2ccc(F)cc2)n1)c1ccccc1F` (stereo not given)?
PostGolgi yeast: 76; Pyk2 oligo antag: inactive; Cav32 inh: -5; PostGolgi ctrl: 79

What do the screens show for `COC(=O)/C(=C(/F)SCC(C)=O)C(F)(F)F`?
PostGolgi yeast: inactive; Cav32 inh: inactive; PostGolgi ctrl: inactive

Results for CCN(CC)C(=O)CSC1=Nc2ccccc2C2=NC(Cc3c[nH]c4ccccc34)C(=O)N12 (stereo not given) ?
PostGolgi yeast: inactive; Pyk2 oligo antag: inactive; Cav32 inh: inactive; PostGolgi ctrl: 34.4

Results for CCC(C(=O)NC1CCCC1)N(C(=O)Cn1nnc(-c2ccc(C)cc2)n1)C1CCCC1 (stereo not given) ?
Pyk2 oligo antag: inactive; Cav32 inh: -6.5

How did Cc1cc2oc(=O)cc(CN3CCc4ccccc43)c2cc1Cl do in these assays?
PostGolgi yeast: inactive; Pyk2 oligo antag: inactive; Cav32 inh: -5.25; PostGolgi ctrl: 35.9

How did O=C(CSC(=S)N1CCCCC1)Nc1nc(-c2ccccc2)c(-c2ccccc2)o1 do in these assays?
PostGolgi yeast: inactive; Pyk2 oligo antag: inactive; Cav32 inh: -3.95; PostGolgi ctrl: inactive

What do the screens show for `COC(=O)/C(=C\Nc1ccc(Cl)c2ccccc12)c1ncc(C(F)(F)F)cc1Cl`?
PostGolgi yeast: inactive; Pyk2 oligo antag: -3.4; Cav32 inh: inactive; PostGolgi ctrl: inactive

How did CC(=O)c1cnc2c(C(=O)O)cnn2c1C do in these assays?
PostGolgi yeast: inactive; Pyk2 oligo antag: inactive; Cav32 inh: inactive; PostGolgi ctrl: inactive

Results for Cc1ccc(N(CC(=O)N2CCc3ccccc32)S(=O)(=O)c2cccs2)cc1 ?
PostGolgi yeast: inactive; Pyk2 oligo antag: inactive; Cav32 inh: inactive; PostGolgi ctrl: inactive

What do the screens show for `S=P(c1ccc(N2CCOCC2)cc1N1CCOCC1)(N1CCOCC1)N1CCOCC1`?
Pyk2 oligo antag: inactive

How did Cc1noc(/C=C/c2ccco2)c1S(=O)(=O)N1CCC(C(=O)NCc2ccco2)CC1 do in these assays?
PostGolgi yeast: inactive; Pyk2 oligo antag: inactive; Cav32 inh: inactive; PostGolgi ctrl: inactive

What do the screens show for `O=C1[C@@H]2[C@H](C(=O)N1O)[C@H]1C=C[C@@H]2C1`?
PostGolgi yeast: inactive; Pyk2 oligo antag: inactive; Cav32 inh: inactive; PostGolgi ctrl: inactive

How did Cc1cccc(-n2cnc(C(=O)NC3CCCCCC3)c2)n1 do in these assays?
PostGolgi yeast: inactive; Pyk2 oligo antag: inactive; Cav32 inh: inactive; PostGolgi ctrl: inactive
